Experimental findings from PubChem BioAssay (NCATS) are described below.

Records with an inconclusive call do not appear. Activity calls are given as the source filed them. Calls follow the shape of the dose curve; as a rule, active = well fitted cell-killing curve with a large enough effect; inconclusive = small, poorly fitted or top-dose-only effect, or effect the other way; inactive = no such curve, though single readings can be large or run the other way.
Potency is read from the fitted curve at half-maximal effect.

The test is described as follows: Quantitative High-Throughput drug screen in 47 multiple myeloma cell lines against the NCATS MIPE library collection: EJM_DSMZ cell viability assay (AID 1918926; also: nearly all actives have a fitted effect of over 30% in size). Particulars: EJM myeloma cell viability, CellTiter-Glo ATP, 48 h; series mostly up to 45.8 µM; viability, % of control: at the top concentration. The source says: PI: Beverly A. Mock Ph.D.
Laboratory of Cancer Biology and Genetics,
Center for Cancer Research, National Cancer Institute,
National Institute of Health, Bethesda, Maryland
Drug resistance and disease progression are common in multiple myeloma (MM) patients, underscoring the need for new therapeutic combinations. […] We hypothesized that effective combinations would reduce MYC expression and enhance p16 activity. […] These preclinical data identify potentially useful drug combinations for evaluation in drug-resistant MM and reveal potential mechanisms of combined drug sensitivity.
Described herein is the primary MIPE qHTS used to cherrypick compounds. Validated compounds were then further tested for potential synergistic activiy.
[1] Peat TJ, Gaikwad SM, Dubois W, Gyabaah-Kessie N, Zhang S, Gorjifard S, Phyo Z, Andres M, Hughitt VK, Simpson RM, Miller MA, Girvin AT, Taylor A, Williams D, D'Antonio N, Zhang Y, Rajagopalan A, Flietner E, Wilson K, Zhang X, Shinn P, Klumpp-Thomas C, McKnight C, Itkin Z, Chen L, Kazandijian D, Zhang J, Michalowski AM, Simmons JK, Keats J, Thomas CJ, Mock BA. Drug combinations identified by high-throughput screening promote cell cycle transition and upregulate Smad pathways in myeloma. Cancer Lett. 2023 Aug 1;568:216284. doi: 10.1016/j.canlet.2023.216284. Epub 2023 Jun 24. PMID: 37356470; PMCID: PMC10408729.
SEQUENCE No. (e.g., 1, 2, 3, etc.); […] (e.g., Cells, Incubation, Reagent, etc.); VALUE and DESCRIPTION.
1; Cells; 5 uL; white, solid bottom 1536-well Greiner assay plate.
2; Compounds; 23 nL; Kalypsis pin tool (Wako USA) equipped with a 1536-well pin head to transfer to the assay plates.
3; Incubation; 48 hours; 37C incubation.
4; Reagent;5uL; CellTiter Glo (Promega).
5; Detector; 425V; Luminescence; Viewlux PerkinElmer.
NOTES (numbers refer to Sequence numbers above)
1. The cell-based screening methods employed in this study were like those previously published. Briefly, the corresponding myeloma cell lines were screened in 1,536-well plates with 500 cells, 5-uL per well for inhibition of cell viability (assessed by measuring ATP levels with CellTiterGlo).
2. NCATS MIPE 4.0 library of approved and investigational drugs were added using the Kalypsis pin tool. Wells treated with DMSO only for 100% viability and media only wells for 0% viability were used as controls.
3. The assay plates were covered and incubated for 48 hours in a 37C, 5% CO2 incubator with controlled humidity.
4. After 48 hours, CellTilter-GloTM luminescent substrate mix (Promega) reagent was added to the assay plate and plates we incubated for 5 min at room temperature.
5. Signal was measured as median relative luminescence units on a ViewLux (PerkinElmer) multiplate reader.
[1] Heske CM, Davis MI, Baumgart JT, Wilson K, Gormally MV, Chen L, Zhang X, Ceribelli M, Duveau DY, Guha R, Ferrer M, Arnaldez FI, Ji J, Tran HL, Zhang Y, Mendoza A, Helman LJ, Thomas CJ. Matrix Screen Identifies Synergistic Combination of PARP Inhibitors and Nicotinamide Phosphoribosyltransferase (NAMPT) Inhibitors in Ewing Sarcoma. Clin Cancer Res. 2017 Dec 1;23(23):7301-7311. doi: 10.1158/1078-0432.CCR-17-1121. Epub 2017 Sep 12. PMID: 28899971; PMCID: PMC6636827.
For orientation: In ATP-based viability assays light output follows the ATP content of the culture.
Consider `C[C@@H]1O[C@@H](O[C@H]2C[C@@H](O)[C@]3(CO)[C@H]4[C@H](O)C[C@]5(C)[C@@H](C6=CC(=O)OC6)CC[C@]5(O)[C@@H]4CC[C@]3(O)C2)[C@H](O)[C@H](O)[C@H]1O`, for which the Potency is 0.0235 µM (active).

Turning to `CN(C)[C@@H]1C(=O)C(C(N)=O)=C(O)[C@@]2(O)C(=O)C3=C(O)c4c(O)cccc4[C@@](C)(O)[C@H]3C[C@@H]12`, the “viability, % of control” value was 101% (inactive).

As to `COC1(CS(=O)c2ccccc2)CCN(CCc2c[nH]c3ccc(F)cc23)CC1` (centres undefined), the “viability, % of control” value is 81.9% (inactive).

`CNCC(O)c1ccc(O)cc1` (centres undefined): the “viability, % of control” value is 94.5% (inactive).

Consider `CC1=C2C[C@@H]3[C@@H](CC=C4C[C@@H](O)CC[C@@]43C)[C@@H]2CC[C@]12O[C@H]1C[C@H](C)CN[C@H]1[C@H]2C`, for which the Potency is 8.33 µM (active).

`Cc1cc(SCc2sc(-c3ccc(C(F)(F)F)c(F)c3)nc2C)ccc1OCC(=O)O`: the “viability, % of control” value was 118% (inactive).

For the molecule `COc1ccc(C(=O)c2c(C)n(CCN3CCOCC3)c3ccccc23)cc1`, the “viability, % of control” value was 113% (inactive).

In the case of `COC[C@@H](NC(C)=O)C(=O)NCc1ccccc1`, the “viability, % of control” value was 136% (inactive).

For `CC(O)(CS(=O)(=O)c1ccc(F)cc1)C(=O)Nc1ccc(C#N)c(C(F)(F)F)c1` (centres undefined), the Potency is 0.187 µM (active).

In the case of `Cn1cc(C2=C(c3cn(C4CCN(Cc5ccccn5)CC4)c4ccccc34)C(=O)NC2=O)c2ccccc21`, the Potency is 11.8 µM (active).

With `CN(C)CCN(C)CCc1ccc(Cl)c(Cl)c1`, the “viability, % of control” value is 114% (inactive).

Consider `COc1ccc2c(c1OC)CN1CCc3cc4c(cc3C1C2)OCO4` (centres undefined), for which the Potency was 20.9 µM (active).

For the molecule `O=C(O)C(=O)c1cn(Cc2ccccc2)c2ccc(-c3ccc(OC(F)(F)F)cc3)cc12`, the “viability, % of control” value was 90.9% (inactive).

`Cc1cccc(C)c1NC(=O)CN1CCCC1=O`: the “viability, % of control” value is 113% (inactive).

Take `O=P1(NCCCl)OCCCN1CCCl` (centres undefined): the “viability, % of control” value is 69.3% (inactive).

Turning to `N[C@@H](Cc1ccc(N(CCCl)CCCl)cc1)C(=O)O`, the Potency is 14.8 µM (active).

Turning to `NCC1(CC(=O)O)CCCCC1`, the “viability, % of control” value is 111% (inactive).

In the case of `CNC(=O)c1ccc(N2C(=S)N(c3ccc(C#N)c(C(F)(F)F)c3)C(=O)C23CCC3)cc1F`, the Potency is 1.48 µM (active).

In the case of `CN1CCN(C(=O)O[C@H]2c3nccnc3C(=O)N2c2ccc(Cl)cn2)CC1`, the “viability, % of control” value was 105% (inactive).

On to `C=C(C)[C@H]1Cc2c(ccc3c2O[C@@H]2COc4cc(OC)c(OC)cc4[C@@H]2C3=O)O1`, for which the Potency was 4.69 µM (active).

Turning to `CCCC(C)(COC(N)=O)COC(=O)NC(C)C` (centres undefined), the “viability, % of control” value is 110% (inactive).

For `Fc1ccc(C(OCCN2CCN(CCCc3ccccc3)CC2)c2ccc(F)cc2)cc1`, the Potency was 13.2 µM (active).

`C[C@@H]1[C@@H](CC(C[C@H]2O[C@@H]3O[C@]4(C)CC[C@@H]5[C@H](C)CC[C@@H]([C@H]2C)[C@@]35OO4)C[S+](=O)([O-])c2ccc(COC(=O)N(C)C)cc2)O[C@@H]2O[C@]3(C)CC[C@H]4[C@H](C)CC[C@@H]1[C@@]24OO3` (some centres undefined): the Potency was 0.187 µM (active).

Regarding `CNC(=O)N1N=C(c2ccc(N)cc2)c2cc3c(cc2CC1C)OCO3` (centres undefined), the Potency is 11.8 µM (active).
